# Bioassay records deposited in PubChem by National Center for Advancing Translational Sciences (NCATS).
# Tau FP inhib – tau fibrillization inhibition (FP); P10636; K18 P301L tau heparin fibrillization, Alexa594 FP, 6 h; Potency, µM (titrated, usually from 57.7 µM), without a hit: at the top dose activity, negative = inhibition, hits mostly inhibitors; 280,000 compounds, 0.39% hits; further: nearly all actives have a fitted effect of over 55% in size
#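 Quantitative HTS format: compounds meet 15 uM recombinant K18 P301L tau and Alexa 594-tau tracer in 100 mM sodium acetate pH 7; 20 uM heparin triggers fibrillization at 37 C over 6 hr; FP gives the signal.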
# Tau fluor counter – counter-screen for tau fibril formation inhibitors | tau K18 P301L Alexa594 fluorescence, heparin fibrillization | Potency, µM (highest dose often 57.7 µM), for inactives: at the top dose activity change, negative = decrease | 280,000 compounds, 0.93% hits | AID 1463; further: nearly all actives have a fitted effect of over 55% in size
#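 Human K18 P301L tau (15 uM unlabeled plus 0.24 uM Alexa 594-labeled, final) in 100 mM sodium acetate pH 7 was mixed with compound and 20 uM heparin and incubated 6 hr at 37 C.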
# HPGD inh – HPGD (human) dehydrogenase inhibition; P15428; purified HPGD, NADH fluorescence kinetic, PGE2 substrate; Potency, µM, without a hit: top-dose activity change, negative = inhibition, hits mostly inhibitors; 150,000 compounds, 4.3% hits; AID 894; active means well fitted inhibition curve with a large enough effect, not every such curve was filed as active; inconclusive means small, poorly fitted or top-dose-only effect, or another doubt; inactive means no such curve, though single readings can be large or run the other way
# Target sequence (P15428 whole entry, looked up): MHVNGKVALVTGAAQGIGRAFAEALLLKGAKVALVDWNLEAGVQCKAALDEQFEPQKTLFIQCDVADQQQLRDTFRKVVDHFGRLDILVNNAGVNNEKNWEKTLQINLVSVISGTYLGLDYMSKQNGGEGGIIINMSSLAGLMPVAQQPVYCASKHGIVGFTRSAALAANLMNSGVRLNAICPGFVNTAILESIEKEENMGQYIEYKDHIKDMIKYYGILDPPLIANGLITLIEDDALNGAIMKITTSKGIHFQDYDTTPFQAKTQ
#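 NADH formation kinetics: reaction with 30 uM PGE2 and 1 mM NAD+ (final), 20 nM enzyme, Tris-HCl pH 8 with Tween 20, after 15 min compound preincubation at room temperature. Fluorescence change, last versus first of five reads.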
# NPSR antag – antagonists of human neuropeptide S receptor cAMP signaling; Q6W5P4; CHO-NPSR cells, cAMP TR-FRET, antagonist mode; Potency, µM (titrated, usually from 38.3 µM), without a hit: at the highest dose activity change, negative = inhibition, most hits filed as inhibitors; 220,000 compounds, 1% hits; AID 1461; further: nearly all actives have a fitted effect of over 50% in size
# Target sequence (Q6W5P4 whole entry, looked up): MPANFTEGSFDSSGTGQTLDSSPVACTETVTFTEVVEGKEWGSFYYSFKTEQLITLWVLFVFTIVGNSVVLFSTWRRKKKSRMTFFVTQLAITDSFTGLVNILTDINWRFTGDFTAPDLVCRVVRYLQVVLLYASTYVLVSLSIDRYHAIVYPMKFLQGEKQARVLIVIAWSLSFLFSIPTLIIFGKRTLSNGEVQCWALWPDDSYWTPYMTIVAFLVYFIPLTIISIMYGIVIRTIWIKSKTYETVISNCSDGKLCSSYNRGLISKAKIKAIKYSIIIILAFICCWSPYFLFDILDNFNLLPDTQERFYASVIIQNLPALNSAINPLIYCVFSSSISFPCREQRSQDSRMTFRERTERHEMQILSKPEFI
# Tau ThT inhib – blocks human tau fibril formation measured by thioflavin T; P10636; recombinant tau K18 P301L, heparin-induced fibrillization, ThT fluorescence; Potency, µM (doses to about 57.4 µM), inactives show top-dose activity, negative = inhibition, most hits filed as inhibitors; 270,000 compounds, 2.1% hits; further: nearly all actives have a fitted effect of over 55% in size
#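 Fibril formation assay: tau K18 P301L at 15 uM with trace Alexa 594 label, heparin inducer 20 uM, pH 7 sodium acetate buffer, 37 C for 6 hr; endpoint ThT signal.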
# ALDH1A1 block – blocks purified human ALDH1A1 activity | P00352 | Purified ALDH1A1, NADH fluorescence, propionaldehyde substrate | 220,000 compounds, 7.3% hits | Potency, µM (top dose mostly 75.3 µM), inactives show at the top dose activity, negative = inhibition, actives largely listed as inhibitors; active means well fitted inhibition curve with a large enough effect, not every such curve was filed as active; inconclusive means small, poorly fitted or top-dose-only effect, or another doubt; inactive means no such curve, though single readings can be large or run the other way;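 further: plate controls were no enzyme wells and a reference inhibitor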
# * marks the source's active call; other numbers are inactive results; u = inconclusive; x = not tested or not shown; [ ] = remark or other dose. A selection: hits, their analogues and other compounds. The true share with any hit is near 9.5%. Unless noted, the call rests on the fitted dose curve; in most records, active means well fitted curve in the direction sought with a large enough effect; inconclusive means small, poorly fitted or top-dose-only effect, or another doubt; inactive means no such curve, though single readings can be large; an effect the other way counts as inactive or inconclusive. Unless noted, on the % scale 0 is the no-effect control and ±100 the full control effect; potency means the concentration at half of the fitted maximal effect.
SMILES,Tau FP inhib,Tau fluor counter,HPGD inh,NPSR antag,Tau ThT inhib,ALDH1A1 block
O=[N+]([O-])c1ccc2[nH]nc(-c3ccccc3)c2c1,u,u,14µM*,3%,-8%,2%
Cc1cc(=O)n(-c2ccc(O)cc2)[nH]1,-14%,-24%,-9%,-9%[46.1 µM],u,0.79µM*
CCc1cc2c(=O)n(Cc3ccco3)c(SCc3c(C)noc3C)nc2s1,2%,2%,-12%,u,u,22µM*
NNC(=S)Nc1ccc(C(F)(F)F)cc1Cl,5%,u,x,-6%,u,u
CCOc1cc(C2NC(=O)NC(O)(C(F)(F)F)C2C(=O)c2ccc(Cl)cc2)ccc1O (stereo not given),5%,6%,-14%,-2%[46.1 µM],-4%,u
Fc1cccc(Cc2noc(CN3CCN(C4CCc5ccccc5C4)CC3)n2)c1 (stereo not given),6%,1%,x,-1%,-6%,0%
CCCN1C(=O)C2(C(C(=O)c3ccc(C)o3)=C(O)C(=O)N2CCCN2CCOCC2)c2ccccc21 (stereo not given),4%,-6%,-4%,19%[46.1 µM],u,10µM*
CC(=O)c1ccc(OC2C=CC(c3ccc(Cl)cc3)OC2CO)cc1 (stereo not given),-9%[11.6 µM],-14%[11.6 µM],x,x,-7%[11.5 µM],1%[13.5 µM]
O=C(Nc1ccccc1)Nc1cc(S(=O)(=O)N2CCOCC2)ccc1N1CCCC1,5%,1%,14µM*,7%,0%,u
CC1CCc2c(sc(NC(=O)Cn3nc(C(F)(F)F)c4c3CCCCC4)c2C#N)C1 (stereo not given),-9%,-4%,35µM*,4%[46.1 µM],7%,25µM*
O=C(NCCn1cc(SCc2ccc(Cl)cc2)c2ccccc21)c1cccs1,-19%,8.9µM*[quencher],x,x,u,x
CCCCCCCCOC(=O)c1c(CSC(=N)N)n(C)c2cc(Br)c(OC(C)=O)cc12,-6%,u,x,u,u,x
CCC(=O)NC(Nc1c(C)n(C)n(-c2ccccc2)c1=O)C(Cl)(Cl)Cl (stereo not given),3%,-4%,x,4%,-16%,4%
COc1ccc(C(=S)NCS(=O)(=O)c2ccc(C)cc2)cc1,11%,-7%,25µM*,-9%,u,22µM*
CCOc1ccc(CNc2ccc(N3CCCC3)cc2)cc1,u,u,-2%,-27%[46.1 µM],7.1µM*,7.9µM*
O=C(O)c1cccc(-n2cccc2/C=C2/NC(=O)N(Cc3ccccc3F)C2=O)c1,-2%,-8%,x,-25%,-9%,14µM*
CCOc1cccc(CNc2ccc(O)cc2)c1OCc1ccc(Cl)cc1,13µM*,u,-19%,u,8.9µM*,2.2µM*
COc1cccc(N=Nc2c(N)[nH][nH]c2=O)c1,2%,-29%,-25%,-38%,u,-1%
CC1=NCCN1CCNC(=O)Nc1ccc(F)cc1,-4%,3%,x,-18%,0%,19%
Cc1cccc(NC(=O)c2onc3c2CCCC3)c1C,-1%,-3%,-12%,-13%[46.1 µM],-8%,-8%
COc1ccc(NC(=O)c2cc(C(C)C)on2)c(OC)c1,0%,-13%,u,-6%[46.1 µM],-15%,4µM*
CC(C)(C)C(=O)Nc1sc(-c2ccccc2)cc1C(=O)O,15%,-7%,x,13µM*,-14%,x
COc1ccc(OC)c2c(C)cc(N3CCN(C(=O)c4ccc(F)cc4)CC3)nc12,-1%,-21%,-24%,-16%[46.1 µM],u,u
CCOC(=O)c1ccc(NC2=CC(=O)C(=O)c3ccccc32)cc1,-10%,u,4.5µM*,-5%[46.1 µM],13µM*,6%
CN(C)C(=O)c1ccc(NC(=O)c2cccnc2)cc1,-4%,-5%,32µM*,-5%[46.1 µM],1%,-1%
SMILES,Tau FP inhib,Tau fluor counter,HPGD inh,NPSR antag,Tau ThT inhib,ALDH1A1 block
COc1ccc(C(=O)NCC(=O)NCC(=O)OCc2ccc(Br)cc2)cc1,7%,-2%,x,9%,-3%,-5%
CCOC(=O)N1c2ccccc2Sc2ccccc21,-2%,-10%,x,16%,-4%,14%
COc1cc(OC)cc(C(=O)NC(=S)N2CCCCCC2)c1,10%,3%,x,8%,-4%,3%
COc1ccc(-c2cc(C(F)(F)F)nc(SCCC(=O)Nc3cccc(O)c3)n2)cc1,14µM*,u,x,x,2%,x
CCc1nnc(NS(=O)(=O)c2ccc(N/C=C/C(=O)c3ccc(C)cc3)cc2)s1,-3%,0%,18µM*,-23%,u,u
C/C(=C\C(=O)c1ccc(F)cc1)Nc1ccc(N2CCOCC2)cc1,10%,-20%,-17%,-16%[46.1 µM],3.5µM*,u
COc1ccc2nc(-c3ccc(N)cc3)[nH]c2c1,-1%,-2%,u,-29%[46.1 µM],-3%,6.3µM*
O=C(Cn1cnc2cc([N+](=O)[O-])ccc2c1=O)Nc1ccc(N2CCOCC2)cc1,7%,-19%,x,-22%,u,x
CCCN=C(C)C1=C(O)c2ccccc2C1=O,0%,-7%,-21%,2%,2%,u
O=C(Nc1ccc(N2CCOCC2)c2nonc12)C1CCCC1,u,-17%,-19%,-25%[46.1 µM],u,u
O=c1c2oc3ccccc3c2n(Cc2cccc(F)c2)c(=O)n1Cc1ccc2c(c1)OCO2,-11%,-15%,x,x,2%,x
CC(C)Cn1c(N)c(C(=O)COC(=O)c2cnc(Cl)c(Cl)c2)c(=O)n(C)c1=O,-5%,-25%,x,-49%,-10%,0.45µM*
CC1(C)CC(=O)C(N=Nc2cccc(S(=O)(=O)N3CCOCC3)c2)=C(O)C1,13%,4%,x,19%,5%,x
Nc1c(C(=O)N/N=C/c2cccnc2)oc2nc(-c3ccccc3)cc(-c3ccco3)c12,1%,-15%,x,-5%,u,x
Cc1ccc(N2C(=O)[C@@H]3C(C(=O)C(c4ccccc4)c4ccccc4)=NN[C@@H]3C2=O)cc1,4%,-6%,-14%,-36%,-4%,22µM*
COc1ccc(C(=O)CC(=O)c2ccc(C(C)(C)C)cc2)cc1,6%,-1%,-6%,x,1%,u
CCCN(CCC)C(=O)CSc1nc2ccccc2c(=O)n1Cc1ccco1,-5%,-7%,x,x,-18%,x
